Reference: PubChem BioAssay (NCATS)
Results filed as inconclusive are left out. Calls of active or inactive are those of the source. Calls follow the shape of the dose curve; as a rule, active = well fitted cell-killing curve with a large enough effect; inconclusive = small, poorly fitted or top-dose-only effect, or effect the other way; inactive = flat fitted curve, though single readings scatter.

Experiment: S16 Schwann cell viability assay (CellTiter-Glo assay) (AID 624031);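 also: cellular ATP luminescence as a viability measure; nearly all actives have a fitted effect of over 70% in size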
Settings: S16 rat Schwann cells viability, 24 h; series mostly up to 57.5 µM; activity change, negative = cytotoxicity: at the top concentration
From the text: Charcot-Marie-Tooth-Association [CMTA]
National Center for Advancing Translational Sciences [NCATS]
Charcot-Marie-Tooth (CMT) disease was first characterized by Jean-Martin Charcot and Pierre Marie in France and, independently, by Howard Henry Tooth in England in 1886. CMT is one of the most common inherited neurological diseases, affecting approximately 1 in 2,500 Americans. […] The most prevalent type of CMT is known as CMT1A and caused by a duplication of the PMP22 gene which leads to over-expression of this protein. PMP22 is a glycosylated intrinsic membrane protein accounting for 2-5% of the myelin protein content, and its over-expression results in demyelination and subsequently axonal loss.
A pair of cellular transcription-based assays was developed in the S16 rat Schwann cell lines (Hai, M., et al., 2002) stably transfected with orthogonal reporters - firefly luciferase (Fluc) and beta-lactamase (beta-Lac) - whose expression is driven by an intronic regulatory element of the PMP22 gene (Jones, E.A., et al., 2011) to recapitulate endogenous expression of PMP22. A comprehensive library of approved drugs, the NCGC Pharmaceutical Collection (Huang, R., et al., 2011), was screened in the cross-validating platform of the orthogonal reporter assays to identify drug modulators inhibitory towards PMP22 expression.
A set of counter-screens was devised to address non-specific activity of the library. An ATP-dependent CellTiter-Glo assay (developed by Promega Corp) was utilized to control cell viability. In addition, biochemical Fluc enzyme assay was performed to assess direct inhibition of the Fluc enzymatic activity.
Hai, M., Muja, N., DeVries, G.H., Quarles, R.H. and Patel, P.I. Comparative analysis of Schwann cell lines as model systems for myelin gene transcription studies. J Neurosci Res, 2002. 69(4): pp 497-508
Huang, R., Southall, N., Wang, Y., Yasgar A., Shinn P., Jadhav, A. , Nguyen, D.-T. and Austin, C.P., The NCGC pharmaceutical collection: a comprehensive resource of clinically approved drugs enabling repurposing and chemical genomics. Sci Transl Med, 2011. 3(80): p. 80ps16.
Native S16 cells were seeded in white solid-bottom 1536 well plates at between 500-750 cells/6uL in DMEM medium containing 10% FBS, w/o phenol red. After overnight incubation at 37 degree Celsius/5% C02, 23 nL of compounds or DMSO were delivered to each well using a pin tool, followed by 24h-incubation at 37 degree Celsius/5% C02. Then one volume of CellTiter-Glo assay reagent (Promega) was added to each well for cell viability measured by a ViewLux plate reader (PerkinElmer). The % activity was determined by normalizing to the average readings from wells containing no cells relative to DMSO-treated cells (0% Activity). The concentration-effect curves were then classified based on curve quality (r2), response magnitude and degree of measured activity.

Row | SMILES | activity change, negative = cytotoxicity | Potency
1 | CC(CN1CC(=O)NC(=O)C1)N1CC(=O)NC(=O)C1 (stereo not given) | -18% (inactive) | –
2 | CNC1C(O)C(OC2C(N)CC(N)C(OC3OC(CN)=CCC3N)C2O)OCC1(C)O (stereo not given) | 0% (inactive) | –
3 | CC(=O)OCC(=O)[C@@]1(O)CCC2C3CCC4=CC(=O)C=CC4(C)C3C(O)C[C@]21C (stereo not given in full) | 0.386% (inactive) | –
4 | CC(C)C[C@@H](NC(=O)[C@@H](Cc1ccccc1)NC(=O)c1cnccn1)B(O)O | -10.5% (inactive) | –
5 | Cc1onc(-c2c(F)cccc2Cl)c1C(=O)NC1C(=O)N2C1SC(C)(C)C2C(=O)O (stereo not given) | 0.729% (inactive) | –
6 | O=C(NC(CO)C(O)c1ccc([N+](=O)[O-])cc1)C(Cl)Cl (stereo not given) | -9.84% (inactive) | –
7 | CNC1=CN(O)C(c2ccccc2)=c2cc(Cl)ccc2=N1 | – | inactive
8 | OCC1O[C@@H](O[C@@H]2C(CO)OC(O)C(O)C2O)C(O)C(O)C1O (stereo not given in full) | 3.49% (inactive) | –
9 | CC[C@@]1(O)CC2CN(CCc3c([nH]c4ccccc34)[C@](C(=O)OC)(c3cc4c(cc3OC)N(C)C3[C@@](O)(C(=O)OC)C(OC(C)=O)[C@]5(CC)C=CCN6CC[C@@]43C65)C2)C1 (stereo not given in full) | -5% (inactive) | –
10 | C/C(=C(/CCO)SS/C(CCO)=C(\C)N(C=O)Cc1cnc(C)nc1N)N(C=O)Cc1cnc(C)nc1N | -2.11% (inactive) | –
11 | CC(O)C1CCC2C3CCC4CC(O)CCC4(C)C3CCC12C (stereo not given) | 0.875% (inactive) | –
12 | COc1ccc2cc1Oc1cc3c(cc1OC)CC[N+](C)(C)C3Cc1ccc(cc1)Oc1c(OC)c(OC)cc3c1C(C2)[N+](C)(C)CC3 (stereo not given) | -0.81% (inactive) | –
13 | O=[N+]([O-])O[C@H]1CO[C@H]2[C@@H]1OC[C@H]2O | 2.77% (inactive) | –
14 | CCC1OC(=O)C[C@H](O)C(C)[C@@H](O[C@@H]2OC(C)C(O)C(N(C)C)C2O)C(CCN2CC(C)CC(C)C2)CC(C)C(=O)/C=C/C(C)=C\[C@@H]1COC1OC(C)C(O)C(OC)C1OC (stereo not given in full) | -3.25% (inactive) | –
15 | O=c1ccn(C2OC(COP(=O)(O)OC3C(CO)OC(n4ccc(=O)[nH]c4=O)C3O)C(O)C2O)c(=O)[nH]1 (stereo not given) | -19.1% (inactive) | –
16 | C=C1N[C@]2(C(=O)COC(C)=O)[C@@H](C[C@H]3[C@@H]4CCC5=CC(=O)C=C[C@]5(C)[C@H]4[C@@H](O)C[C@@]32C)O1 | 6.42% (inactive) | –
17 | COc1ccc(S(=O)(=O)N2c3ccc(Cl)cc3[C@](O)(c3ccccc3Cl)[C@@H]2C(=O)N2CCC[C@H]2C(N)=O)cc1OC | -10.1% (inactive) | –
18 | CC(=O)OCC(=O)[C@@]1(O)CCC2C3C[C@H](C)C4=CC(=O)C=CC4(C)C3C(O)CC21C (stereo not given in full) | 7.94% (inactive) | –
19 | OC[C@@H]1O[C@](CO)(O[C@H]2O[C@H](CO)[C@@H](O)[C@H](O)[C@H]2O)[C@H](O)[C@H]1O | -0.288% (inactive) | –
20 | O=C(O)C[CH2][Ge](=[O])[O][Ge](=[O])[CH2]CC(=O)O | 4.41% (inactive) | –

Row | SMILES | activity change, negative = cytotoxicity | Potency
21 | CCC(C(=O)C(C)C(O)C(C)CCc1ccc(C)c(O)c1C(=O)O)C1OC(CC)(C2CC[C@@](O)(CC)C(C)O2)CC1C (stereo not given in full) | -15.1% (inactive) | –
22 | NC(=O)OC[C@@H]1[C@H](NC(=O)/C(=N/OCC(=O)O)c2csc(N)n2)C(=O)N1S(=O)(=O)O | -13.3% (inactive) | –
23 | CC(C)(C)NC[C@H](O)CSc1nc(-c2ccc(C(N)=O)s2)cs1 | -6.96% (inactive) | –
24 | O=C1Oc2ccccc2C(=O)C1C(CC(O)c1ccc(-c2ccc(Br)cc2)cc1)c1ccccc1 (stereo not given) | -21.2% (inactive) | –
25 | COC(c1ccccc1)(c1ccccc1)C(Oc1nc(C)cc(C)n1)C(=O)O (stereo not given) | -5.04% (inactive) | –
26 | CCCCCCCCCCCCCCCC(=O)OCC(COP(=O)(O)OCC[N+](C)(C)C)OC(=O)CCCCCCCCCCCCCCC (stereo not given) | -24.6% (inactive) | –
27 | COC1CC2CCC(C)[C@](O)(O2)C(=O)C(=O)N2CCCCC2C(=O)OC(C(C)CC2CCC(O)C(OC)C2)CC(=O)C(C)/C=C(/C)C(O)C(OC)C(=O)C(C)CC(C)C=CC=C/C=C\1C (stereo not given in full) | -12.2% (inactive) | –
28 | O=C(OC[C@@H]1O[C@@](O)(COC(=O)c2cccnc2)[C@H](OC(=O)c2cccnc2)[C@H]1OC(=O)c1cccnc1)c1cccnc1 | 2.64% (inactive) | –
29 | O=C(O)c1ccccc1-c1c2ccc(=O)cc-2oc2cc(O)ccc12 | -0.0031% (inactive) | –
30 | C=C1/C(=C\C=C2/CCC[C@]3(C)[C@@H]([C@H](C)/C=C/[C@@H](O)C4CC4)CC[C@@H]23)C[C@@H](O)C[C@@H]1O | -26.9% (inactive) | –
31 | CN[C@H](C)CCC=C(C)C | -9.08% (inactive) | –
32 | CO[C@H]1OC2O[C@@]3(C)CC[C@H]4[C@H](C)CC[C@@H]([C@H]1C)[C@@]24OO3 (stereo not given in full) | 15.2% (inactive) | –
33 | OCC1OC(O)C(O)C(O)C1O (stereo not given) | -0.385% (inactive) | –
34 | C[S+](C)CC[C@H](N)C(=O)O | -3.87% (inactive) | –
35 | C[n+]1c2cc(N)ccc2cc2ccc(N)cc21 | 16.7% (inactive) | –
36 | Cc1cc2nc3c(=O)[nH]c(=O)nc-3n(CC(O)C(O)C(O)COP(=O)(O)O)c2cc1C (stereo not given) | 0.962% (inactive) | –
37 | NC(=O)NC(CCC(=O)O)C(=O)O (stereo not given) | 4.57% (inactive) | –
38 | NC[C@@H]1O[C@H](OC2[C@@H](CO)O[C@@H](OC3[C@H](O)[C@H](N)C[C@H](N)[C@H]3OC3O[C@H](CO)[C@@H](O)[C@H](O)[C@@H]3N)[C@H]2O)C(N)[C@H](O)[C@@H]1O (stereo not given in full) | -4.24% (inactive) | –
39 | CCCCN1CC(O)C(O)C(O)C1CO (stereo not given) | 4.25% (inactive) | –
40 | CNC1C(O)C(OC2C(NC(=O)C(O)CN)CC(N)C(OC3OC(CN)C(O)C(O)C3O)C2O)OCC1(C)O (stereo not given) | -0.109% (inactive) | –
